# “And” between values parts separate entries of the source, which are not always exact repeats. Equal values may be shown once. Records with an inconclusive call do not appear. The source made the active and inactive calls. Unless noted, calls follow the shape of the dose curve; as a rule, active = well fitted cell-killing curve with a large enough effect; inconclusive = small, poorly fitted or top-dose-only effect, or effect the other way; inactive = flat fitted curve, though single readings scatter. Peptide text beside a SMILES is read from it.
# Assay: qHTS assay for cell viability of the p53RE-bla HCT-116 cell line (AID 743292); also: nearly all actives have a fitted effect of over 55% in size; also: potency is read from the fitted curve at half-maximal effect
# Conditions: p53RE-bla HCT-116 viability, ATP luminescence, 16 h; series mostly up to 95 µM
# Outline: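 Intracellular ATP of p53RE-bla HCT-116 cells measured by luciferase luminescence following 16 h compound incubation at 37 C; DMSO-only wells served as vehicle controls.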
row,SMILES,Potency
1,Nc1nc(Cl)nc2c1ncn2[C@H]1C[C@H](O)[C@@H](CO)O1,inactive
2,Nc1ccc(S(N)(=O)=O)cc1,inactive
3,CNC[C@H](O)c1ccc(O)c(O)c1,inactive
4,CC(=O)Nc1ccc(O)cc1,inactive
5,Cc1cc(O)c2c(c1)C(=O)c1cc(O)cc(O)c1C2=O,31.6 µM (active)
6,COC(=O)[C@H](Cc1ccccc1)NC(=O)[C@@H](N)CC(=O)O (H-Asp-Phe-OMe),inactive
7,CC(=O)N1CCN(c2ccc(OC[C@H]3CO[C@](Cn4ccnc4)(c4ccc(Cl)cc4Cl)O3)cc2)CC1,inactive
8,CS(=O)(=O)OCCCCOS(C)(=O)=O,inactive
9,Cc1ccc(C)c(OCCCC(C)(C)C(=O)O)c1,inactive
10,CCc1nc(N)nc(N)c1-c1ccc(Cl)cc1,28.2 µM (active)
11,COc1c2occc2cc2ccc(=O)oc12,inactive
12,N[C@@H](Cc1cc(I)c(Oc2cc(I)c(O)c(I)c2)c(I)c1)C(=O)O,inactive
13,NS(=O)(=O)c1cc(C(=O)O)c(NCc2ccco2)cc1Cl,inactive
14,CCCc1cc(=O)[nH]c(=S)[nH]1,inactive
15,CC1(C)NC(=O)N(c2ccc([N+](=O)[O-])c(C(F)(F)F)c2)C1=O,inactive
16,O=c1c(O)c(-c2ccc(O)cc2O)oc2cc(O)cc(O)c12,inactive
17,c1ccc2[nH]c(-c3cscn3)nc2c1,inactive
18,CCCCC(CC)COC(=O)C(C#N)=C(c1ccccc1)c1ccccc1 (stereo unspecified),inactive
19,CN(C)c1ccc2nc3ccc(=[N+](C)C)cc-3sc2c1,28.2 µM (active)
20,COc1cc(OC)c(C(=O)CCCN2CCCC2)c(OC)c1,inactive

# Assay: qHTS profiling for inhibitors of Plasmodium falciparum (3D7) proliferation (AID 743322; call rule not given here;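 also: infected erythrocytes exposed to compound for 72 h before lysis; 100% = DMSO vehicle wells and 0% = 0.29 µM artemisinin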)
# Conditions: P. falciparum 3D7 proliferation; at 28.7 µM (top of the series) unless noted
# Outline: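 Erythrocytes infected with P. falciparum (0.3% parasitemia, 2.5% hematocrit) incubated with compounds 72 h at 37 C, 5% CO2. Lysis with saponin/Triton buffer containing SYBR Green I, overnight at room temperature in the dark; DNA fluorescence (485/535 nm) normalised to 0.29 uM artemisinin and DMSO.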
row,SMILES,remaining parasite growth % (stronger effect = lower value)
1,Cc1ccc(NC(=O)c2ccc(CN3CCN(C)CC3)cc2)cc1Nc1nccc(-c2cccnc2)n1,1.04%
2,Nc1nc(Cl)nc2c1ncn2[C@H]1C[C@H](O)[C@@H](CO)O1,83.8% [at 57.5 µM]
3,Cc1cccc(-c2[nH]ncc2-c2ccc3ncccc3n2)n1,92.9% [at 57.5 µM]
4,COc1cc(Nc2c(C#N)cnc3cc(OCCCN4CCN(C)CC4)c(OC)cc23)c(Cl)cc1Cl,-0.245%
5,CC(C)c1ccc2c(c1)c(SC(C)(C)C)c(CC(C)(C)C(=O)O)n2Cc1ccc(Cl)cc1,39.7%
6,Nc1cccc2c1CN(C1CCC(=O)NC1=O)C2=O (stereo unspecified),98.3% [at 57.5 µM] and 94.5% [at 57.5 µM]
7,CCN(CCO)CCCC(C)Nc1ccnc2cc(Cl)ccc12 (stereo unspecified),0.834% and 0.742%
8,CCOC(=O)C1=C(O)C(=O)N(Cc2ccccc2)C1,34%
9,CCN(CC)CCOc1ccc(Nc2ncc3cc(-c4c(Cl)cccc4Cl)c(=O)n(C)c3n2)cc1,0.673%
10,CCc1nc(N)nc(N)c1-c1ccc(Cl)cc1,-1.1%
11,CC(C)C[C@H](NC(=O)[C@H](Cc1ccccc1)NC(=O)c1cnccn1)B(O)O,-0.334%
12,CCOC(=O)C(C)Oc1cccc2c(=O)n(CC(=O)Nc3ccc4c(c3)OCCO4)ccc12 (stereo unspecified),115%
13,C[C@@H](N)C1CCC(C(=O)Nc2ccncc2)CC1 (stereo partly specified),103%
14,CN(C)c1ccc2nc3ccc(=[N+](C)C)cc-3sc2c1,1.85% [at 57.5 µM]
15,Cc1cccc(C#Cc2ccccc2)n1,106%
16,S=c1nc[nH]c2nc[nH]c12,58.5% [at 57.5 µM]

# From PubChem BioAssay (NCATS)
